Sampled rows, rich in hits. Any-hit rate of the full collection: about 6.6%.
KB-V1 MDR tox: KB-V1 MDR subline cytotoxicity | AID 1347076 | Potency, µM (titrated, usually from 46.1 µM), most hits filed as cytotoxic | KB-V1 MDR cells viability, CellTiter-Glo, 72 h | actives 3.4% (n = 400,000); further: on the % scale 0 is the no-effect control and ±100 the full control effect; nearly all actives have a fitted effect of over 60% in size
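Cytotoxicity toward P-gp-expressing KB-V1 cells was determined as loss of CellTiter-Glo luminescence after 72 h at 37 degrees C. Compounds were tested in quantitative HTS format across a concentration range, with curves fitted to normalized data.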
KB-3-1 tox: KB-3-1 parental cell cytotoxicity | actives 1.4% (n = 400,000) | Potency, µM (series often up to 46.1 µM), usual class: cytotoxic | AID 1347075 | KB-3-1 viability, CellTiter-Glo ATP luminescence, 72 h; further: on the % scale 0 is the no-effect control and ±100 the full control effect; nearly all actives have a fitted effect of over 60% in size
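Luminescent ATP read-out (CellTiter-Glo) measures survival of drug-naive KB-3-1 cells after 72 h compound exposure at 37 °C. Titration series was screened from lowest to highest concentration, with DMSO vehicle plates as background controls.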
PTAP TSG101 blk: blocks PTAP/TSG101 interaction to inhibit HIV-1 budding | Fluorescence polarization, FITC-PTAP peptide / Tsg101 binding | AID 493005 | Q99816 | 340,000 tested, under 10 active | Potency, µM (doses to about 115 µM), for the others: at the top dose activity change, negative = inhibition, most hits filed as inhibitors; active means well fitted inhibition curve with a large enough effect in the main read-out, with a control signal flat, not every such curve was filed as active; inconclusive means small, poorly fitted or top-dose-only effect, or effect the other way, or a change in a side signal; inactive means no such curve, though single readings can be large or run the other way; further: % of control where 0% means no effect
Target sequence (Q99816 whole entry, looked up): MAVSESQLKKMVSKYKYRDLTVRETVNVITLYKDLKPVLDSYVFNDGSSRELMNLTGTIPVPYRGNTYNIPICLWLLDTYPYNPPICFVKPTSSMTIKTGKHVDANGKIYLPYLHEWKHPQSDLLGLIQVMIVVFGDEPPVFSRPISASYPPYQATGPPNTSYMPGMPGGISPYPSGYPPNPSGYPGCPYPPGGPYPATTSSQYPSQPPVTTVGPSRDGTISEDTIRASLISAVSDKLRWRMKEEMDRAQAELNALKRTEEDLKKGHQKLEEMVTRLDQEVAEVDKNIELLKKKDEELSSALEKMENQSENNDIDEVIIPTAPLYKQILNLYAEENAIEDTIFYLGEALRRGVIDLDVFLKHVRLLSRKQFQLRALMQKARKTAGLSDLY
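Steps: Tsg101 binding domain dispensed (10 uM final), compounds pinned in DMSO, FITC-labeled PTAP-motif peptide added (50 nM final); after 20 min binding at room temperature, polarization measured.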
SW480 rerep: induces DNA re-replication in SW480 colon adenocarcinoma cells; SW480 DNA re-replication, Hoechst DNA content imaging, 48 h; Potency, µM (titrated, usually from 46.1 µM), inactives show at the top dose re-replication activation, hits mostly activators; actives 1.8% (n = 340,000); further: % of control where 0% means no effect; nearly all actives have a fitted effect of over 55% in size
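Quantitative HTS format with DMSO vehicle controls; 48 hr drug incubation at 37 C, then 40 min Hoechst staining and scanning imager measurement at 405 nm excitation.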
MCF10A rereplic: inducers of DNA re-replication in MCF 10A breast cells | actives 2.9% (n = 350,000) | Potency, µM (doses to about 46.1 µM), for inactives: at the highest dose activity, positive = re-replication, usual class: activators | MCF 10A DNA re-replication, Hoechst nuclear intensity, 48 h; further: % of control where 0% means no effect; nearly all actives have a fitted effect of over 50% in size
RGS4 inh: human RGS4 inhibition. actives 0.039% (n = 390,000). Transcreener GDP fluorescence polarization, RGS4-accelerated GTP hydrolysis. P49798. AID 504845. Potency, µM (titrated, usually from 114 µM), inactives show top-dose activity change, negative = inhibition, hits mostly inhibitors; further: on the % scale 0 is the no-effect control and ±100 the full control effect; nearly all actives have a fitted effect of over 75% in size
Target sequence (P49798 whole entry, looked up): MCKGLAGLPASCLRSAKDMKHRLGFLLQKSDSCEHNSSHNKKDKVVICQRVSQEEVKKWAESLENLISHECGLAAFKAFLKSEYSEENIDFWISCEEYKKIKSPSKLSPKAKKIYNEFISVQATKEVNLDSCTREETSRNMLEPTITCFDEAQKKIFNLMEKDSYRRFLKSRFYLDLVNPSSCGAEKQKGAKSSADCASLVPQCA
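MLSMR compounds (23 nl, pin-transferred) preincubated 10 min at room temperature with a 500nM (2x) first reagent, then RGS4 at 900nM (2x) plus Transcreener GDP mix added; fluorescence polarization (620/688 nm) read before and after 90 min at 30 °C.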
Numbers without * were called inactive; i = inactive; ? = inconclusive; / = not tested or not shown; ! = a repeat was not active; [ ] = dose if it differs, or a comment. Unless noted, the call rests on the fitted dose curve; in most records, active means well fitted curve in the direction sought with a large enough effect; inconclusive means small, poorly fitted or top-dose-only effect, or another doubt; inactive means no such curve, though single readings can be large; an effect the other way counts as inactive or inconclusive. Potency means the concentration at half of the fitted maximal effect.

SMILES	KB-V1 MDR tox	KB-3-1 tox	PTAP TSG101 blk	SW480 rerep	MCF10A rereplic	RGS4 inh
O=C(O)CSCC(=O)N(Cc1ccccc1)c1nc(-c2ccccc2)c(-c2ccccc2)s1	i	i	-7.1%	11.7%	?	-42.0%
CC[C@@H](C)[C@H](C(CC(=O)N1CCCC1[C@@H](OC)[C@H](C)C(=O)N[C@H](Cc1ccccc1)c1nccs1)OC)N(C)C(=O)[C@H](NC(=O)[C@@H](C(C)C)N(C)C)C(C)C (some centres not stated)	0.184µM*	?	-4.0%	0.082µM*	14.7%	-18.7%
CC(C)CCNC(=O)CSc1nc2ccccc2c(=O)[nH]1	16.4µM*	i	-1.4%	-12.0%	1.7%	0.8%
CN1C(=O)C(C2c3ccccc3C(=O)N2Cc2ccccc2)C(=O)N(C)C1=O (configuration not stated)	i	i	-0.5%	0.7%	-13.4%	-52.9%
CCOC(=O)[C@]12Cc3cc(C)ccc3[C@H]1N(CCC(=O)OC)C(=O)c1ccccc12	4.11µM*	13µM*	/	/	/	/
Cc1cc(S(=O)(=O)NC(C)C)ccc1OCC(=O)N1CCN(Cc2ccc3c(c2)OCO3)CC1	2.59µM*	16.4µM*	-3.6%	-2.3%	-1.0%	9.6%
COC(=O)C1=C(C(=O)OC)SC2(S1)C(C(=O)OC)=C(C(=O)OC)Sc1c2ssc1=O	?	?	0.5%	1.03µM*	?	-151.8%
Cc1ccc(-n2nc(C)cc2NC(=O)COc2cc(C)cc3oc(=O)c4c(c23)CCC4)cc1	2.06µM*	i	-7.2%	1.4%	-2.4%	-33.5%
C#CCOc1cc(C2C3=C(COC3=O)Nc3cc4c(cc32)OCO4)ccc1OC (configuration not stated)	?	i	-6.3%	2.06µM*	?	-5.0%
CC(C)C1C(c2ccccc2)N(C)C(c2ccccc2)CC1(O)c1ccccc1 (configuration not stated)	?	i	-9.0%	?	5.17µM*	-22.8%
CC[N+]12CCC(CC1)C(=C(c1ccccc1)c1ccccc1)C2	i	14.6µM*	-0.3%	4.4%	21.8%	30.9%
Nc1ccc(C2(c3ccc(N)cc3)c3ccccc3-c3ccccc32)cc1	i	i	-0.1%	0.9%	16.5%	-40.1%
NC(=O)C[N+]1(CC#CC(O)(c2ccccc2)c2ccccc2)CCCC1	i	i	-8.7%	-2.6%	?	-1.5%
COc1ccc2cc1Oc1ccc(cc1)C[C@H]1c3cc(c(OC)cc3CCN1C)Oc1c(OC)c(OC)cc3c1[C@@H](C2)N(C)CC3	i	i	-5.2%	?	-12.8%	-27.6%
O=c1[nH]c2ccccc2n1C1CCN(CCCC(c2ccc(F)cc2)c2ccc(F)cc2)CC1	11.6µM*	?	-0.5%	-17.4%	?	7.9%[56.9 µM]
CCC1OC(=O)CC(O)C(C)[C@@H](O[C@@H]2OC(C)[C@H](O[C@@H]3C[C@@](C)(O)C(O)C(C)O3)C(N(C)C)C2O)[C@H](CC=O)CC(C)C(=O)/C=C/C(C)=C/[C@@H]1COC1OC(C)C(O)C(OC)[C@@H]1OC (some centres not stated)	/	/	/	-6.2%	1.9%	/
COc1ccc(CCNC2CCCCCC2)cc1	i	i	-4.4%	3.26µM*	16.0%	-17.4%
C=C1C(=O)[C@@]23C[C@H]4[C@@H]5[C@@]6(C)CCC[C@@]57[C@@H]2[C@@H](O)[C@@H]1C[C@H]3[C@H]7N4C6	i	?	-12.7%	?	14.6µM*	9.9%
CN1CC(C(=O)c2ccccc2)C(c2ccccc2)C1 (configuration not stated)	i	i	-2.0%	9.8%	-10.2%	3.6%
CC(C)(O)C1C2OC(=O)C1[C@]1(O)C[C@H]3O[C@]34C(=O)O[C@H]2[C@]14C (some centres not stated) (tested in a mixture with another compound)	/	/	/	-1.4%	4.4%	/
Cc1ccc2c(c1)[C@@H]1CN(C)CC[C@H]1N2	/	/	/	-4.7%	1.5%	/
O=C1C=CC2C3C(=O)N(c4ccccc4)C(=O)C3C1N2Cc1ccccc1 (configuration not stated)	18.4µM*	?	-0.8%	3.66µM*	?	?
CC(=O)O[C@@H]1CN2CCC1CC2	/	/	/	/	/	82.9%[56.9 µM]
O=P(O)(O)Cc1ccccc1OP(=O)(c1ccccc1)c1ccccc1	23.1µM*	i	-0.1%	0.8%	20.5%	-3.7%
CCN(c1ccc(C(O)(C(=O)OC)C(F)(F)F)cc1)S(=O)(=O)c1ccc(C)cc1 (configuration not stated)	?	i	-5.6%	2.7%	-0.8%	21.0%
SMILES	KB-V1 MDR tox	KB-3-1 tox	PTAP TSG101 blk	SW480 rerep	MCF10A rereplic	RGS4 inh
CC(C)(COC(=O)C(c1ccccc1)c1ccccc1)CN1CCOCC1	i	i	-5.3%	11.5%	?	5.5%
C[C@H]1COC(=O)[C@H](Cc2ccc(F)cc2)CC/C=C/C[C@@H](CC(=O)N(CCO)Cc2ccccc2)C(=O)N1	i	i	-0.3%	-9.4%	?	-5.2%
COc1cc2c(ccc3c4cc(OC)c(OC)cc4c[n+](C)c23)cc1O	i	?	-1.3%	-5.9%	-16.6%	1.6%
Oc1c(Cl)cccc1Cc1cc(Cl)cc(Cl)c1O	?	?	-11.0%	1.1%	11.6µM*	-10.6%
Cc1cccc(N2C(=O)NC(=O)/C(=C\C=C\c3ccco3)C2=O)c1	i	?	-0.7%	?	14.6µM*	?
CCN1/C(=C/C=C/C2=[N+](CC)c3ccccc3C2(C)C)C(C)(C)c2ccccc21	8.2µM*	0.0065µM*	/	/	/	/
O=C1C(=O)c2ccccc2-c2ccccc21	4.11µM*	5.17µM*	1.4%	?	?	?
C[C@H]1C/C=C/[C@H]2[C@H](O)[C@H](C)[C@@](C)(O)[C@H]3[C@H](Cc4ccccc4)NC(=O)[C@]32[C@H](O)/C=C/[C@](C)(O)C1	i	i	-1.6%	?	?	9.4%
CC(=O)Nc1ccccc1C(=O)OCC(=O)c1ccc2ccccc2c1	14.6µM*	i	-0.5%	-3.0%	0.8%	19.7%
Cc1nn(Cc2ccccc2)c(C)c1C(=O)OCC(=O)Nc1ccccc1SCC#N	7.31µM*	i	0.1%	-3.7%	-0.6%	-8.9%
Cc1ccc(CN2C3CCCC2CC(NC(=O)c2ccc(C)cc2)C3)cc1 (configuration not stated)	i	i	-0.5%	-0.6%	?	14.5%[56.9 µM]
COc1ccccc1CCNC1CCCCCC1	?	i	0.6%	0.5%	4.0%	34.6%
O=C1NC(=O)N(c2ccccc2)C(=O)/C1=C/C=C/c1ccco1	?	?	5.0%	14.6µM*	?	?
